ERAP1 HTS inh = blocks human ERAP1 aminopeptidase activity. Q9NZ08. recombinant ERAP1, Leu-AMC fluorescence, 60 min. inhibition, % at 10.7 µM. 0.15% of 340,000 active. AID 652197;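 active = mean replicate inhibition of at least 30%, or all replicates individually reaching that 30% level; inactive = mean below 30% and not every replicate reaching it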;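 also: 0% = neutral control wells and 100% = L-leucinethiol positive control wells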
INS-1E GSIS act = primary screen for activators of insulin secretion dependent on glucose, INS-1E cells, GLuc reporter luminescence; INS-1E GLuc reporter insulin secretion, 2-3 h; AID 743287; 0.61% of 370,000 active; activation, % at 16.6 µM;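 active = lowest replicate activation of at least 40%, so every replicate reaches that level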;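 also: 0% = median of neutral control wells and 100% = median of IBMX positive control wells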
CASP6 VEID inh = caspase-6 (human) enzyme inhibition; P55212; inhibition, % at 12.5 µM; AID 686996; purified caspase-6, Z-VEID-R110 cleavage fluorescence; 0.53% of 350,000 active;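 active = mean inhibition across replicates at least about 35%, with every replicate also reaching that limit, limit read from the data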;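 also: 0% = median of neutral control wells and 100% = no fluorescence left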
FGF22 binding = binders of recombinant human FGF22 by thermal shift; SYPRO orange fluorescence; percent of sucrose octasulfate shift, DMSO zero; 1.5% of 340,000 active; activity (Tm shift, normalised), % at 9.99 µM;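 active = mean Tm shift, scaled 0 neutral to 100 positive control, at about 1.3% or above, every replicate too, limit read from the data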
SIRT5 inh = inhibitors of human sirtuin-5 desuccinylase. inhibition, % at 15 µM. 1.1% of 330,000 active. Q9NXA8. AID 652115. Purified SirT5, succinyl-peptide AMC, trypsin-coupled fluorescence; in the data active = inhibition above about 15%
Target sequence (Q9NXA8 whole entry, looked up): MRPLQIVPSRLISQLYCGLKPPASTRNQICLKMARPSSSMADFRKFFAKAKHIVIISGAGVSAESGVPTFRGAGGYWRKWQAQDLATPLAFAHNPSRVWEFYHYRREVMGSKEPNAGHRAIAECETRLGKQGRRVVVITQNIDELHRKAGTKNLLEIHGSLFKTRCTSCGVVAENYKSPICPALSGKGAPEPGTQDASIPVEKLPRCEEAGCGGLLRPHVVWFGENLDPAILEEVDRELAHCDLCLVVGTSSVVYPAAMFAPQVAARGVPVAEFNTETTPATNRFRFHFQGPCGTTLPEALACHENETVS
Starred values were filed as active, the others as inactive; . = not tested or not shown. A selection: hits, their analogues and other compounds. The true share with any hit is near 3.3%.

SMILES	ERAP1 HTS inh	INS-1E GSIS act	CASP6 VEID inh	FGF22 binding	SIRT5 inh
S=C(Nc1ccc(Cl)cc1)N1CCN(Cc2ccccc2)CC1	9.9	-6.3	-3.6	-0.2	-5.0
Oc1ccc(/C=N/n2cc(-c3ccccc3)[nH]c2=S)cc1	4.9	-5.2	2.9	43.5*	2.3
COc1cccc(C(=O)NCC(=O)NNc2ncnc(N)c2[N+](=O)[O-])c1	1.2	8.7	-6.2	43.1*	0.1
CC(=O)c1c(C)oc2ccc(NS(=O)(=O)c3ccc(C)cc3)cc12	3.2	-17.8	-0.3	-0.1	-0.1
CCCC#Cc1ccc([C@H]2[C@@H](CO)N(C(C)=O)[C@@H]2CNC(=O)C2CCC2)cc1	-2.6	3.2	-0.1	.	-0.2
COc1ccc(-c2nc(NC(C)=O)sc2-c2ccc(OC)cc2)cc1	0.9	.	-3.2	43.5*	1.5
Cc1noc(C)c1S(=O)(=O)Nc1cccc2c1O[C@H](CN(C)C(=O)Nc1cccc3ccccc13)[C@H](C)CN([C@@H](C)CO)C2=O	1.2	-9.4	0.4	-0.4	-4.6
c1ccc(-c2nnc3n2-c2ccccc2SC3)cc1	1.9	58.0*	-0.6	0.1	-2.8
O=c1cc(-c2ccc([N+](=O)[O-])cc2)c2ccc(O)cc2o1	-3.4	10.8	2.0	44.7*	10.3
COc1ccc(-c2nc(SCC(=O)Nc3cccc(S(N)(=O)=O)c3)n[nH]2)cc1	-1.1	-4.0	2.0	1.8*	0.7
CN(NS(=O)(=O)c1ccc(Cl)cc1)c1nc(C(F)(F)F)nc2ccccc12	-2.3	-14.9	-0.7	44.1*	2.2
Cc1[nH][nH]c(=O)c1C=NCc1cccnc1	-0.5	0.9	-2.0	43.6*	4.0
C[C@@H]1CN([C@@H](C)CO)C(=O)c2cc(NS(=O)(=O)c3ccccc3)ccc2O[C@H]1CN(C)C(=O)Nc1ccc2c(c1)OCO2	1.8	17.9	-1.1	0.5	.
CO[C@@H]1CC[C@H]2CCOc3ccc(C#N)cc3C(=O)N(C)C[C@@H](C)C(=O)N(C)C[C@H]1O2	-1.5	14.1	7.5	-0.1	-3.1
C[C@H]1CN([C@@H](C)CO)C(=O)c2cccc(NC(=O)Nc3cccc4ccccc34)c2O[C@H]1CN(C)C	1.7	-4.4	1.0	-0.2	-8.0
C[n+]1cccc2ccc3c(c21)OC(N)=C(C#N)C3c1ccccc1 (configuration not stated)	4.7	4.4	37.5*	-0.1	-1.7
CCOc1ncccc1C(=O)NCc1ccc(C)cc1	-1.8	45.2*	-3.0	0.1	-7.3
CC(C(=O)O)N(C(=O)c1ccccc1)c1ccc(F)cc1 (configuration not stated)	-0.5	14.3	-0.8	0.1	25.6*
Cc1cc(=O)oc2c(CN3CCN(CCO)CC3)c(O)ccc12	40.2*	.	-2.4	-0.1	-130.2
O=C(Cn1nc(-c2ccccc2)ccc1=O)NCC1CCCO1 (configuration not stated)	.	15.2	.	.	.
O=C(O)c1cccc(-n2cccc2/C=C\[N+](=O)[O-])c1	13.5	0.3	.	0.1	3.9
O=C(O)c1ccc(N/N=C/C=C/c2ccc([N+](=O)[O-])o2)cc1	-33.7	-7.5	75.0*	-0.3	15.2*
O=C(Cc1cccc(C(F)(F)F)c1)OCC(=O)N1CCN(S(=O)(=O)c2ccc(Cl)cc2)CC1	-2.1	-12.7	-0.7	-0.2	1.1
Cc1cc2nc3s/c(=C/c4ccc(-c5ccccc5C(=O)O)o4)c(=O)n3c2cc1C	1.8	3.6	36.0*	0.5	-3.7
O=C(O)COc1ccc(/C=C2\SC(=Nc3ccccc3)N(c3ccccc3)C2=O)cc1	-1.0	17.0	3.2	0.2	-4.7
COC(=O)[C@]12CCCCC=C1N(CCC1=CCCCC1)C(=O)[C@H](CC(=O)NCCc1ccccc1OC)C2	-1.6	-25.3	0.3	0.1	15.7*
C[C@@H]1CN([C@@H](C)CO)C(=O)c2cccc(NC(=O)Nc3cccc4ccccc34)c2O[C@H]1CN(C)S(C)(=O)=O	3.5	2.4	-4.4	-0.1	-2.1
